Binding signal data for seven sequences are collected here from paper PMC7862700, “An all-to-all approach to the identification of sequence-specific readers for epigenetic DNA modifications on cytosine”.

Holding throughout (assay): DAPPL (digital affinity profiling via proximity ligation, sequencing); 10 mM Tris-HCl pH 7.5, 50 mM NaCl, 1 mM DTT, 4% glycerol, room temperature, 30 min; GST-TFs on glutathione beads, 16-mer random dsDNA library, 0.1% formaldehyde crosslink after washing; high values mean tight binding
Holding throughout (details): protein: recombinant; tags: N-terminal GST; dsDNA, one strand shown

One experiment deals with T1, FLI1 (Homo sapiens, UniProt Q01543 1-452).
T1 sequence: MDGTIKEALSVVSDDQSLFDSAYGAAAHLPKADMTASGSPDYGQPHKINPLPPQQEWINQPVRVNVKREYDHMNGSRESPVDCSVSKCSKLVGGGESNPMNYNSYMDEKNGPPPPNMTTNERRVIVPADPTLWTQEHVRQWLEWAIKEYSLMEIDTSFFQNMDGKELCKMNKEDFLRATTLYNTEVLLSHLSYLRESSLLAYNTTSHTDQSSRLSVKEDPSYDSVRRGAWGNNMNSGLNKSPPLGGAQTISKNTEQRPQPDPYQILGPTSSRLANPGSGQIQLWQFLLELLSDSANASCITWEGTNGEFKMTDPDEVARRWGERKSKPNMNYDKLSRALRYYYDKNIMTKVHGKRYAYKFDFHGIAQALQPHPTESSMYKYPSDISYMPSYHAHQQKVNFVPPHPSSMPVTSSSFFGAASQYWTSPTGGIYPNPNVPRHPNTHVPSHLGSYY
The essentials: (§1)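 Pools of DNA-barcoded human transcription factors, expressed in yeast as GST fusions on glutathione beads and combined with a tag-only sample, were incubated with 200 nmole of a 16-mer random double-stranded DNA library. Incubation took 30 min at room temperature in Tris/NaCl/DTT/glycerol buffer and was followed by washing, 0.1% formaldehyde crosslinking, proximity ligation (BsaI/T4 ligase, 1 h, 37 °C), PCR amplification and sequencing on an Illumina NextSeq500. Binding signal is the ratio of a hexamer's read frequency for a factor to its frequency for the tag-only sample.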

The next experiment has as its target T2, ELK1 (Homo sapiens, UniProt P19419 1-428).
T2 sequence: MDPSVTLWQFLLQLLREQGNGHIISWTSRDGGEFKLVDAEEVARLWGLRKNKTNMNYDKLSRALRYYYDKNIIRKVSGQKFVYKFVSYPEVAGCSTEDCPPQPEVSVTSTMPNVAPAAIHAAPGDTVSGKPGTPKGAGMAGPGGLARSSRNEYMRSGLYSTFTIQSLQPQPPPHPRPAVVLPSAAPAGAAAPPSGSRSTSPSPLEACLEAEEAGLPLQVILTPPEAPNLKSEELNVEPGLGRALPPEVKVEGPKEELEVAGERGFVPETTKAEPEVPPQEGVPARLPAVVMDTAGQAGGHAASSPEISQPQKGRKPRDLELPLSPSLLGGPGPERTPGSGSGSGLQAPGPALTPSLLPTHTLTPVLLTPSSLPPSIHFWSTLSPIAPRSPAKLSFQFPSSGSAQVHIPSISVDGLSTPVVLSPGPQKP
The essentials:
as §1

The next experiment deals with T3, GABPA (Homo sapiens, UniProt Q06546 1-454).
T3 sequence: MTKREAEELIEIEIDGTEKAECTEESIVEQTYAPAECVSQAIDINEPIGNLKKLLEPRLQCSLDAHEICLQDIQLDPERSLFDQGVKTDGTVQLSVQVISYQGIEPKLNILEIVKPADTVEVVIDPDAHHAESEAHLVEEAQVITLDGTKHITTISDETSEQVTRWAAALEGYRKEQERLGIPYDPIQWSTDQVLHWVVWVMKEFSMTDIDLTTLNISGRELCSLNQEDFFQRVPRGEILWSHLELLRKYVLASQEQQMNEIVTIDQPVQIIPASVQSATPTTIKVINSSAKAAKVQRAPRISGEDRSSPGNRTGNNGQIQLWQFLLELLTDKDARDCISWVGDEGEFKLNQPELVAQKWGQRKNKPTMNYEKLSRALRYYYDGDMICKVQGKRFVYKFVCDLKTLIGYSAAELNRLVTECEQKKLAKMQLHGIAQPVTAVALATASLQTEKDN
The essentials: as §1

Another experiment deals with T4, ERG (Homo sapiens, UniProt P11308 1-479).
T4 sequence: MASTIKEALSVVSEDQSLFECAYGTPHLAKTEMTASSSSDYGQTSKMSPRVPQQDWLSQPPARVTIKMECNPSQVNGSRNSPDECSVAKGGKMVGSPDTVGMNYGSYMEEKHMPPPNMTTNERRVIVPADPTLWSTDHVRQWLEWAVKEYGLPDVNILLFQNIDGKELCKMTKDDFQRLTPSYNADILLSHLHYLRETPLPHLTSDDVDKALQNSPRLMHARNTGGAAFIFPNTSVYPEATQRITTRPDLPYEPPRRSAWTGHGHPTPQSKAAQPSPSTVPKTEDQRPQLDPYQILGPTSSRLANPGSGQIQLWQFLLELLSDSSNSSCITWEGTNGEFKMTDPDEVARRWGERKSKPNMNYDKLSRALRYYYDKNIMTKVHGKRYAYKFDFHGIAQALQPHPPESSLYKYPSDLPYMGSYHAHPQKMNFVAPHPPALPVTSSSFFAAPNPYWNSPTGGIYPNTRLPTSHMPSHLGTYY
The essentials: as §1

The target of the next experiment is ELF1 (Homo sapiens, UniProt P32519 1-619). The essentials: as §1
In the next experiment the target is T5, EHF (Homo sapiens, UniProt Q9NZC4 1-300).
T5 sequence: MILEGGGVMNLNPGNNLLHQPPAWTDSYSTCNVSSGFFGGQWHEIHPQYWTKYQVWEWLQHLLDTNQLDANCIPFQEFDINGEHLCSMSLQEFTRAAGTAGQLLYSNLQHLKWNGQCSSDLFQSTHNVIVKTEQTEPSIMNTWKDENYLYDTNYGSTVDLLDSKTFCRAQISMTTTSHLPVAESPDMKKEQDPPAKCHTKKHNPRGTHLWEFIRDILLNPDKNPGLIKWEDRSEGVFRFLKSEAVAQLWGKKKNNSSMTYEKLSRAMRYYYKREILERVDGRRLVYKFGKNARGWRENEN
The essentials:
as §1

In a further experiment the target is SPI1 (Homo sapiens, UniProt P17947 1-270). The essentials: as §1
The next experiment concerns the target SPIB (Homo sapiens, UniProt Q01892 1-262). The essentials:
as §1

The next experiment has as its target T6, ELK3 (Homo sapiens, UniProt P41970 1-407).
T6 sequence: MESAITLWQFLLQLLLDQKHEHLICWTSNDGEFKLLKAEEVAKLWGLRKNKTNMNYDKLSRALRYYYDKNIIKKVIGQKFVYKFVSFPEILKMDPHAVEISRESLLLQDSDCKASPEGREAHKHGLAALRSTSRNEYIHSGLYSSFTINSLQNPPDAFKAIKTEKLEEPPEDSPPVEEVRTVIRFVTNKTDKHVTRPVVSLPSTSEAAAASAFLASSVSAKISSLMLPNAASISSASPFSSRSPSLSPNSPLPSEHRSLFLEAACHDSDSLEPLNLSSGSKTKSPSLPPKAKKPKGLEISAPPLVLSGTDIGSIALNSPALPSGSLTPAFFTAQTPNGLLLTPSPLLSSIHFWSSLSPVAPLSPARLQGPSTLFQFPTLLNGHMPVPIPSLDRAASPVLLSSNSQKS
The essentials: as §1

Chain of SPIB (Q01892 whole entry): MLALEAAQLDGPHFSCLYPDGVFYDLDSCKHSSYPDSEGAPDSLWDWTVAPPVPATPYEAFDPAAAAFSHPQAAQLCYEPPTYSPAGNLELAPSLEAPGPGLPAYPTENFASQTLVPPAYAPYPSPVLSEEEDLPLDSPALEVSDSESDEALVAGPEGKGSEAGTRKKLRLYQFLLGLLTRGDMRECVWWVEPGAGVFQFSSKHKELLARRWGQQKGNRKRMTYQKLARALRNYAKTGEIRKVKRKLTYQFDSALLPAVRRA
Chain of ELF1 (P32519 whole entry): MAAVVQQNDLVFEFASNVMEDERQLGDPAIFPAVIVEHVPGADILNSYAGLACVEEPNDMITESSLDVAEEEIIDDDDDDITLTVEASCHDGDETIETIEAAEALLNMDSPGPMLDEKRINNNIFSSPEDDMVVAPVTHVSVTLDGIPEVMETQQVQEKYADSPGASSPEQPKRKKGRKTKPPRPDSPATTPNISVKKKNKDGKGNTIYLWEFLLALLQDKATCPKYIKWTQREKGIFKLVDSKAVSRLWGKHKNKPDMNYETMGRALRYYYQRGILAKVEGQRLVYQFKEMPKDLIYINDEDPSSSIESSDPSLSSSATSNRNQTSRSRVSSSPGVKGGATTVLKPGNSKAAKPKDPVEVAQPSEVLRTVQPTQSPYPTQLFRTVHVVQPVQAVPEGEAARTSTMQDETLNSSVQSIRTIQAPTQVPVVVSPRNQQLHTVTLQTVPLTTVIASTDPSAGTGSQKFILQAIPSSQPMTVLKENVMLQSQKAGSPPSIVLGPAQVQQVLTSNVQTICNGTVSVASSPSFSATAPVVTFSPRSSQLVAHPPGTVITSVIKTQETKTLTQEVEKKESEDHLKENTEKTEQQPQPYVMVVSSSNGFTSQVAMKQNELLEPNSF

CTGCTC: the binding signal with FLI1 was 1.32 fold enrichment (6-mer frequency, TF over GST control); with ELK1, 1.37 fold enrichment (6-mer frequency, TF over GST control); with GABPA, 1.18 fold enrichment (6-mer frequency, TF over GST control); in the experiment with ERG, 1.28 fold enrichment (6-mer frequency, TF over GST control); with ELF1 it was 1.34 fold enrichment (6-mer frequency, TF over GST control); with EHF it was 1.27 fold enrichment (6-mer frequency, TF over GST control). In addition, the binding signal with SPI1 was 1.29 fold enrichment (6-mer frequency, TF over GST control); with SPIB, 1.39 fold enrichment (6-mer frequency, TF over GST control); with ELK3, 1.3 fold enrichment (6-mer frequency, TF over GST control).

On to ATGGTT, for which the binding signal is 1.41 fold enrichment (6-mer frequency, TF over GST control) with FLI1; 1.28 fold enrichment (6-mer frequency, TF over GST control) with ELK1; 1.28 fold enrichment (6-mer frequency, TF over GST control) with GABPA; 1.35 fold enrichment (6-mer frequency, TF over GST control) in the experiment with ERG; 1.39 fold enrichment (6-mer frequency, TF over GST control) with ELF1; 1.28 fold enrichment (6-mer frequency, TF over GST control) with EHF. Moreover, the binding signal with SPI1 was 1.3 fold enrichment (6-mer frequency, TF over GST control); with SPIB it was 1.3 fold enrichment (6-mer frequency, TF over GST control); with ELK3, 1.39 fold enrichment (6-mer frequency, TF over GST control).

As to AACCCG, the binding signal is 1.36 fold enrichment (6-mer frequency, TF over GST control) with FLI1; 1.44 fold enrichment (6-mer frequency, TF over GST control) with ELK1; 1.31 fold enrichment (6-mer frequency, TF over GST control) with GABPA; 1.46 fold enrichment (6-mer frequency, TF over GST control) with ERG; 1.5 fold enrichment (6-mer frequency, TF over GST control) in the experiment with ELF1; 1.54 fold enrichment (6-mer frequency, TF over GST control) with EHF. For the same sequence, the binding signal is 1.36 fold enrichment (6-mer frequency, TF over GST control) with SPI1; 1.46 fold enrichment (6-mer frequency, TF over GST control) with SPIB; 1.49 fold enrichment (6-mer frequency, TF over GST control) with ELK3.

With AATGCT, the binding signal with FLI1 was 1.16 fold enrichment (6-mer frequency, TF over GST control); with ELK1 it was 1.17 fold enrichment (6-mer frequency, TF over GST control); with GABPA, 1.14 fold enrichment (6-mer frequency, TF over GST control); in the experiment with ERG, 1.16 fold enrichment (6-mer frequency, TF over GST control); with ELF1, 1.16 fold enrichment (6-mer frequency, TF over GST control); with EHF, 1.14 fold enrichment (6-mer frequency, TF over GST control). The binding signal in the experiment with SPI1 was 1.12 fold enrichment (6-mer frequency, TF over GST control); in the experiment with SPIB, 1.16 fold enrichment (6-mer frequency, TF over GST control); with ELK3, 1.12 fold enrichment (6-mer frequency, TF over GST control).

On to ACATAA, for which the binding signal in the experiment with FLI1 is 1.01 fold enrichment (6-mer frequency, TF over GST control); with ELK1, 1.09 fold enrichment (6-mer frequency, TF over GST control); with GABPA it was 1.08 fold enrichment (6-mer frequency, TF over GST control); with ERG, 1.17 fold enrichment (6-mer frequency, TF over GST control); in the experiment with ELF1, 1.13 fold enrichment (6-mer frequency, TF over GST control); with EHF, 1.1 fold enrichment (6-mer frequency, TF over GST control). In addition, the binding signal with SPI1 is 1.08 fold enrichment (6-mer frequency, TF over GST control); with SPIB, 1.1 fold enrichment (6-mer frequency, TF over GST control); with ELK3 it was 1.11 fold enrichment (6-mer frequency, TF over GST control).

With TTATTT, the binding signal was 1.4 fold enrichment (6-mer frequency, TF over GST control) in the experiment with FLI1; 1.42 fold enrichment (6-mer frequency, TF over GST control) with ELK1; 1.33 fold enrichment (6-mer frequency, TF over GST control) with GABPA; 1.44 fold enrichment (6-mer frequency, TF over GST control) in the experiment with ERG; 1.3 fold enrichment (6-mer frequency, TF over GST control) with ELF1; 1.35 fold enrichment (6-mer frequency, TF over GST control) in the experiment with EHF. Besides, the binding signal was 1.44 fold enrichment (6-mer frequency, TF over GST control) with SPI1; 1.37 fold enrichment (6-mer frequency, TF over GST control) with SPIB; 1.33 fold enrichment (6-mer frequency, TF over GST control) with ELK3.

In the case of TTCATT, the binding signal with FLI1 is 1.25 fold enrichment (6-mer frequency, TF over GST control); with ELK1, 1.19 fold enrichment (6-mer frequency, TF over GST control); with GABPA, 1.16 fold enrichment (6-mer frequency, TF over GST control); in the experiment with ERG, 1.2 fold enrichment (6-mer frequency, TF over GST control); with ELF1, 1.24 fold enrichment (6-mer frequency, TF over GST control); in the experiment with EHF it was 1.21 fold enrichment (6-mer frequency, TF over GST control). Further, the binding signal with SPI1 was 1.21 fold enrichment (6-mer frequency, TF over GST control); in the experiment with SPIB, 1.22 fold enrichment (6-mer frequency, TF over GST control); with ELK3 it was 1.23 fold enrichment (6-mer frequency, TF over GST control).
